Laboratory results: PubChem BioAssay
Potency and affinity values are given separately. Calls of active or inactive are those of the source. A call without a number means that no potency is given here. The limit is not given here; nearly all actives have IC50 up to about 0.98 µM.

molecular target: Calcium-dependent protein kinase 1 (Plasmodium falciparum (isolate 3D7)) (UniProt P62344); assay: PfCDPK1 kinase inhibitors, biochemical, TCAMS library (AID 1159585); settings: recombinant PfCDPK1, Kinase-Glo ATP depletion luminescence;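 also: inhibitors leave more ATP so luminescence rises with inhibition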
Sequence (P62344 whole entry, looked up): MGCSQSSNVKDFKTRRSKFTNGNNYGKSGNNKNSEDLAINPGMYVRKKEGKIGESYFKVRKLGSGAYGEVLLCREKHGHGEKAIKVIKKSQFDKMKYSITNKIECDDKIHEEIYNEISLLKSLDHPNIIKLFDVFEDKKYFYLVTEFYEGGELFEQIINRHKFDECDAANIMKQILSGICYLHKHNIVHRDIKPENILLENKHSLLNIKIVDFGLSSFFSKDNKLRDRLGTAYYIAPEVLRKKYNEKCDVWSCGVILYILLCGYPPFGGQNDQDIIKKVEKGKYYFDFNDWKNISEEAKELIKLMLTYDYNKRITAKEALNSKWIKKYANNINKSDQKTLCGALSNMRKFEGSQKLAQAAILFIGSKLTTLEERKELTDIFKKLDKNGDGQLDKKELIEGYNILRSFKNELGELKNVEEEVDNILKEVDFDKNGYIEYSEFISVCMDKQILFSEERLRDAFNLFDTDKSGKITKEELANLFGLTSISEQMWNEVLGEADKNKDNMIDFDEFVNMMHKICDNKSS

Row | Structure (SMILES) | outcome
1 | CCc1c(CCNCCCCCCNCCc2ccc(Br)cc2)ccc(O)c1O | inactive
2 | O=C(c1cc(-c2cccs2)[nH]n1)N1CCN(S(=O)(=O)c2ccc(Cl)cc2)CC1 | inactive
3 | Nc1nc(N)c2c(ccc3c2ccn3Cc2ccc(Cl)cc2)n1 | inactive
4 | CC[C@@H]([C@@H](Cc1cc2ccccc2s1)C(=O)N[C@@H](CCCCNC(=O)OCc1ccccc1)C(=O)Nc1ccccn1)N(O)C=O | inactive
5 | CCc1cc(C(=O)c2cccc(C)c2)c(NC(=O)CN2CCN(C(=O)c3ccco3)CC2)s1 | inactive
6 | NC(=O)CCC(NC(=O)CNC(=O)Nc1cccc(C(F)(F)F)c1)C(=O)O (stereo not given) | inactive
7 | CCOC(=O)N/N=C/[C@H](CCc1ccccc1)NC(=O)[C@H](CC(C)C)NC(=O)c1cc2cccc(OC)c2o1 | inactive
8 | NC(N)=NN=Cc1c2ccccc2c(Cl)c2c(Cl)cccc12 | inactive
9 | NC1=NC(c2ccccc2)(c2ccccc2)C(=O)N1CC=Cc1ccccc1 | inactive
10 | Cc1cccc(CNc2nc(C)cc(N[C@@H](Cc3ccccc3)C(=O)NC3CCCC3)n2)c1 | inactive
11 | O=C(Nc1cccc(-c2ccc(-c3nc4ccccc4[nH]3)cc2)c1)Nc1ccc(F)c(F)c1F | inactive
12 | O=C(Nc1ccccc1)N(Cc1cccc(-c2cccc(CNCCc3ccccc3)c2)c1)C1CCN(Cc2ccccc2)CC1 | inactive
13 | COc1ccc(CCN(Cc2cccs2)C(=O)c2cc3sccc3n2C)cc1OC | inactive
14 | CN(C)c1ccc(-c2ccc(C(=O)NC3CCN(Cc4ccc5c(c4)OCCO5)CC3)s2)cc1 | inactive
15 | Clc1ccc(CNc2ccnc(NCc3cccnc3N3CCCC3)n2)c(Cl)c1 | inactive
